Data reported in the supplement of paper PMC8728848.
About 410 targets per protein were measured; listed, in parts, are those with the strongest signals and a random draw of the rest.

Columns and labels:
Test in all cases: glycan array binding signal (z-score within array); higher = stronger binding
Settings in all cases: glycan notation: IUPAC condensed, linker removed
[1] = molecular target: Fuc(a1-2)Gal(b1-3)GalNAc(b1-3)Gal
Procedure, shortened: (§1)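 Negative Z-scores can be read as non-binding. The Z-score is calculated within each array and then averaged across arrays of one protein sequence at different concentrations or buffers and across linkers. Arrays, 3228 in all, were curated from the Consortium for Functional Glycomics database and kept only where the protein sequence was available.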

[2] = molecular target: Fuc(a1-2)Gal(b1-3)GalNAc(b1-4)[Neu5Ac(a2-3)]Gal(b1-4)Glc
Procedure, shortened: as §1

Fuc(a1-2)Gal(b1-4)GlcNAc = molecular target: Fuc(a1-2)Gal(b1-4)GlcNAc
Procedure, shortened: as §1

Fuc(a1-2)[Gal(a1-3)]Gal = molecular target: Fuc(a1-2)[Gal(a1-3)]Gal
Procedure, shortened: as §1

[3] = molecular target: Fuc(a1-2)[GalNAc(a1-3)]Gal(b1-4)[Fuc(a1-3)]GlcNAc
Procedure, shortened: as §1

[4] = molecular target: Fuc(a1-2)[GalNAc(a1-4)]Gal(b1-4)GlcNAc
Procedure, shortened: as §1

Gal(a1-2)Gal = molecular target: Gal(a1-2)Gal
Procedure, shortened: as §1

[5] = molecular target: Gal(b1-3)[Fuc(a1-4)]GlcNAc(b1-3)Gal(b1-4)[Fuc(a1-3)]GlcNAc
Procedure, shortened: as §1

[6] = molecular target: Gal(b1-4)GlcNAc(b1-3)Gal(b1-4)GlcNAc(b1-3)Gal(b1-4)GlcNAc
Procedure, shortened: as §1

[7] = molecular target: Gal(b1-4)GlcNAc(b1-6)Gal(b1-4)GlcNAc(b1-6)GalNAc
Procedure, shortened: as §1

[8] = molecular target: Gal(b1-4)GlcNAc(b1-6)GalNAc
Procedure, shortened: as §1

Gal3S(b1-3)GalNAc = molecular target: Gal3S(b1-3)GalNAc
Procedure, shortened: as §1

Gal3S(b1-4)Glc6S = molecular target: Gal3S(b1-4)Glc6S
Procedure, shortened: as §1

Gal3S(b1-4)GlcNAc6S = molecular target: Gal3S(b1-4)GlcNAc6S
Procedure, shortened: as §1

Gal3S6S(b1-4)GlcNAc6S = molecular target: Gal3S6S(b1-4)GlcNAc6S
Procedure, shortened: as §1

Gal4S6S(b1-4)GlcNAc = molecular target: Gal4S6S(b1-4)GlcNAc
Procedure, shortened: as §1

Gal6S(b1-4)Glc6S = molecular target: Gal6S(b1-4)Glc6S
Procedure, shortened: as §1

GlcA(b1-3)Gal = molecular target: GlcA(b1-3)Gal
Procedure, shortened: as §1

[9] = molecular target: GlcNAc(b1-2)Man(a1-3)[GlcNAc(b1-2)Man(a1-6)]Man(b1-4)GlcNAc(b1-4)GlcNAc
Procedure, shortened: as §1

[10] = molecular target: GlcNAc(b1-4)GlcNAc(b1-4)GlcNAc(b1-4)GlcNAc(b1-4)GlcNAc(b1-4)GlcNAc
Procedure, shortened: as §1

GlcNAc(b1-6)GalNAc = molecular target: GlcNAc(b1-6)GalNAc
Procedure, shortened: as §1

[11] = molecular target: Man(a1-2)Man(a1-3)[Man(a1-6)]Man(a1-6)[Man(a1-2)Man(a1-3)]Man(b1-4)GlcNAc(b1-4)GlcNAc
Procedure, shortened: as §1

[12] = molecular target: Neu5Ac(a2-3)Gal(b1-3)GalNAc(b1-3)Gal(b1-4)GlcNAc
Procedure, shortened: as §1

[13] = molecular target: Neu5Ac(a2-3)Gal(b1-4)[Fuc(a1-3)]GlcNAc(b1-3)Gal
Procedure, shortened: as §1

[14] = molecular target: Neu5Ac(a2-3)[Neu5Ac(a2-6)]GalNAc
Procedure, shortened: as §1

Neu5Gc(a2-6)GalNAc = molecular target: Neu5Gc(a2-6)GalNAc
Procedure, shortened: as §1

Fuc(b1-3)GlcNAc = molecular target: Fuc(b1-3)GlcNAc
Procedure, shortened: as §1

Gal(a1-3)Gal(b1-4)GlcNAc = molecular target: Gal(a1-3)Gal(b1-4)GlcNAc
Procedure, shortened: as §1

Gal(a1-3)GalNAc = molecular target: Gal(a1-3)GalNAc
Procedure, shortened: as §1

[15] = molecular target: Gal(b1-4)GlcNAc(b1-3)GalNAc
Procedure, shortened: as §1

[16] = molecular target: GlcNAc(b1-2)Gal(b1-3)GalNAc
Procedure, shortened: as §1

[17] = molecular target: GlcNAc(b1-4)GlcNAc(b1-4)GlcNAc
Procedure, shortened: as §1

[18] = molecular target: Neu5Ac(a2-3)Gal(b1-3)GalNAc
Procedure, shortened: as §1

[19] = molecular target: Neu5Ac(a2-3)Gal(b1-3)[Neu5Ac(a2-3)Gal(b1-4)]GlcNAc
Procedure, shortened: as §1

[20] = molecular target: Neu5Ac(a2-3)Gal(b1-4)[Fuc(a1-3)]GlcNAc(b1-3)Gal(b1-4)[Fuc(a1-3)]GlcNAc(b1-3)Gal(b1-4)[Fuc(a1-3)]GlcNAc
Procedure, shortened: as §1

[21] = molecular target: Neu5Ac(a2-8)Neu5Ac(a2-8)Neu5Ac
Procedure, shortened: as §1

[22] = molecular target: Neu5Gc(a2-3)Gal(b1-3)[Fuc(a1-4)]GlcNAc
Procedure, shortened: as §1

Neu5Gc(a2-3)Gal(b1-4)Glc = molecular target: Neu5Gc(a2-3)Gal(b1-4)Glc
Procedure, shortened: as §1

B1: S100A12 (Homo sapiens), P80511 (protein)
chain: MTKLEEHLEGIVNIFHQYSVRKGHFDTLSKGELKQLLTKELANTIKNIKDKAVIDEIFQGLDANQDEQVDFQEFISLVAIALKAAHYHTHKE
glycan array binding signal (z-score) [1]: 1.87
glycan array binding signal (z-score) [2]: -0.259
glycan array binding signal (z-score) (Fuc(a1-2)Gal(b1-4)GlcNAc): -0.748
glycan array binding signal (z-score) (Fuc(a1-2)[Gal(a1-3)]Gal): -0.758
glycan array binding signal (z-score) [3]: -0.154
glycan array binding signal (z-score) [4]: -0.766
glycan array binding signal (z-score) (Gal(a1-2)Gal): 0.006
glycan array binding signal (z-score) [5]: -0.056
glycan array binding signal (z-score) [6]: -0.226
glycan array binding signal (z-score) [7]: -0.768
glycan array binding signal (z-score) [8]: -0.528
glycan array binding signal (z-score) (Gal3S(b1-3)GalNAc): 0.207
glycan array binding signal (z-score) (Gal3S(b1-4)Glc6S): 2.45
glycan array binding signal (z-score) (Gal3S(b1-4)GlcNAc6S): 2.67
glycan array binding signal (z-score) (Gal3S6S(b1-4)GlcNAc6S): 2.83
glycan array binding signal (z-score) (Gal4S6S(b1-4)GlcNAc): 2.91
glycan array binding signal (z-score) (Gal6S(b1-4)Glc6S): 2.19
glycan array binding signal (z-score) (GlcA(b1-3)Gal): 0.368
glycan array binding signal (z-score) [9]: 1.79
glycan array binding signal (z-score) [10]: -0.158
glycan array binding signal (z-score) (GlcNAc(b1-6)GalNAc): -0.903
glycan array binding signal (z-score) [11]: -0.256
glycan array binding signal (z-score) [12]: -0.704
glycan array binding signal (z-score) [13]: -0.943
glycan array binding signal (z-score) [14]: 0.727
glycan array binding signal (z-score) (Neu5Gc(a2-6)GalNAc): -0.009

B2: Siglec-G (Mus musculus), Q80ZE3 (protein)
chain: MSLLLFLLSFLLDGPQGQMESYFLQVQRIVKAQEGLCIFVPCSFSSPEGKWLNRSPLYGYWFKGIRKPSLSFPVATNNKDKVLEWEARGRFQLLGDISKKNCSLLIKDVQWGDSTNYFFRMERGFERFSFKEEFRLQVEALTQKPDIFIPEVLEPGEPVTVVCLFSWTFNQCPAPSFSWMGDAVSFQESRPHTSNYSVLSFIPGLQHHDTELTCQLDFSRMSTQRTVRLRVAYAPRSLAISIFHDNVSVPDLHENPSHLEVQQGQSLRLLCTADSQPPATLSWVLEDQVLSWSSPVGSRTLALELPWVKAGDSGHYTCQAENRLGSQQHTLDLSVLYPPQDLRVTVSQANRTVLEILRNAISLPVLEGQSLCLVCVTYSNPPANVSWAWVTQTLIPIQSSEPGVLELPLVQREHEGEFTCAAQNPLGAQRISLSLSVHYPPQMSSPSCSWEAKGLHCNCSSRAWPAPSLRWRLGEGLLEGNSSNASFTVTFSSLGPWVNSSLSLLQELGPSLWLSCESWNTHGAQTTSVLLLPDKDSATAFSKGAVLGFGITALLALCLIVVIVKTLQKKGTQEEPSRPKLSRGSTILDYINVVPKTRSLARNWKAEPDAPSRSSPLDTHFPKPKKKQKDPHFTYPGCPDPTSSSQVPVSENNPEELHYAALNFSRLRLQETQDPQDTYSDYTEVRVH
glycan array binding signal (z-score) [1]: -0.186
glycan array binding signal (z-score) (Fuc(b1-3)GlcNAc): 1.54
glycan array binding signal (z-score) (Gal(a1-3)Gal(b1-4)GlcNAc): -0.064
glycan array binding signal (z-score) (Gal(a1-3)GalNAc): -0.268
glycan array binding signal (z-score) [15]: -0.134
glycan array binding signal (z-score) [16]: -0.21
glycan array binding signal (z-score) [17]: -0.138
glycan array binding signal (z-score) [18]: 0.414
glycan array binding signal (z-score) [19]: 0.903
glycan array binding signal (z-score) [20]: 1
glycan array binding signal (z-score) [21]: 1.22
glycan array binding signal (z-score) [22]: 0.241
glycan array binding signal (z-score) (Neu5Gc(a2-3)Gal(b1-4)Glc): -0.022
